# Hits are enriched below; roughly 6.2% of the tested compounds scored in any of these assays.
# VP16 counter: inhibits Gal4-VP16 luciferase reporter, ROR gamma counter-screen. Drosophila S2 Gal4-VP16 UAS-luciferase, luminescence, 20 h. Potency, µM (doses to about 53.6 µM), most hits filed as inhibitors. 310,000 tested, 3.5% active. AID 2546;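 also: Gal4-VP16 expression switched on by copper sulfate through the metallothionein promoter; nearly all actives have a fitted effect of over 50% in size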
# RORg inh: blocks mouse ROR gamma transcriptional activity. Potency, µM (series often up to 53.6 µM), most hits filed as inhibitors. Drosophila S2 Gal4-RORgamma UAS-luciferase reporter, 20 h. 310,000 tested, 5.4% active. P51450; also: nearly all actives have a fitted effect of over 60% in size
# Target sequence (P51450 whole entry, looked up, the tested form may be a part): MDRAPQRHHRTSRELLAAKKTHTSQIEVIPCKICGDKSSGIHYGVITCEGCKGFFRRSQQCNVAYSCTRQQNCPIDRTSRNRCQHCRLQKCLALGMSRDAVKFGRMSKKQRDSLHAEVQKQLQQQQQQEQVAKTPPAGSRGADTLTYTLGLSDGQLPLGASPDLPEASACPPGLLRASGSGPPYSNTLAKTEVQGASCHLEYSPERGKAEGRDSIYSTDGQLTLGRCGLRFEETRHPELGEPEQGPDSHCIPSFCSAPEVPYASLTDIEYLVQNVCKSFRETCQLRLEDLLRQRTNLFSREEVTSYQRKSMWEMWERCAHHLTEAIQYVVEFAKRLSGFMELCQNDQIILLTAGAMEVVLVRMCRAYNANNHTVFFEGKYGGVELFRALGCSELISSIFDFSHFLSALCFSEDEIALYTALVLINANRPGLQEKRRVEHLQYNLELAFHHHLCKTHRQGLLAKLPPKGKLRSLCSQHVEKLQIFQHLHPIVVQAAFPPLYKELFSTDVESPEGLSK
#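 Read-out: Photinus luciferase luminescence; inhibitors lower reporter signal. Insect Schneider cells with Gal4-ROR gamma fusion under metallothionein promoter, UAS reporter; 700 uM final copper sulfate induction, 20 hr, ambient temperature.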
# Luc counter: blocks Kinase-Glo luciferase, a counter-screen artifact; AID 1379; 200,000 tested, 0.28% active; Kinase-Glo luciferase, ATP luminescence, 8 min; Potency, µM (top dose mostly 38.3 µM), usual class: inhibitors; Q27757; also: nearly all actives have a fitted effect of over 60% in size
#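 Compound is pinned into ATP-containing buffer (10 uM ATP, imidazole pH 7.2, 7 mM MgCl2). Kinase-Glo luciferase reagent is then added. Light output is recorded following an 8-min room-temperature incubation.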
# Hits are given with their value; - = inactive; ? = inconclusive; . = no result shown; [ ] = remark or other dose. Calls follow the shape of the dose curve; as a rule, active = well fitted curve in the direction sought with a large enough effect; inconclusive = small, poorly fitted or top-dose-only effect, or another doubt; inactive = no such curve, though single readings can be large; an effect the other way counts as inactive or inconclusive.
SMILES,VP16 counter,RORg inh,Luc counter
COc1ccc(S(=O)(=O)N2CCCC(C(=O)NCc3ccco3)C2)cc1OC (stereo unspecified),-,-,.
CNC(=S)N/N=C/c1c(C(=O)OC)cnn1-c1ccc(F)cc1F,?,8.9µM,.
CCOc1ccc(NC(=O)Nc2cccc(C(=O)O)c2)cc1,5.01µM,5.01µM,?
Cc1ccc(NC(=S)N/N=C/c2cccn2Cc2ccccc2F)cc1,1.1µM,0.35µM,.
COc1ccc(/C=N/NC(=O)Nc2cccc3nsnc23)cc1,?,-[10 µM],-
CCN1C/C(=C/c2cccc([N+](=O)[O-])c2)C(=O)/C(=C/c2cccc([N+](=O)[O-])c2)C1,3.5µM,4µM,-
O=C(Nc1nc2ccc(Cl)cc2s1)c1ccco1,?,?,-
O=C(NC(=S)NCCN1CCOCC1)c1ccccc1Cl,-,-,-
COc1cc(/C=N\Nc2nc3ccccc3[nH]2)cc(OC)c1OC,-,-,-
Cc1cc(C(=O)N/N=C/c2ccc3ccccc3c2)n[nH]1,-,-,.
Cn1ncc(Cl)c(Oc2ccc(C(C)(C)C)cc2)c1=O,35.5µM,-,-
CN1CCN(C(c2cccc(Cl)c2)c2ccccc2Cl)CC1 (stereo unspecified),-,-,-
O=C(N/N=C/c1ccc(O)c(Br)c1)c1cc2c(ccc3ccccc32)o1,-,-,.
COc1ccc(Cl)cc1NC(=O)CN(C)C1CCCCC1,-,-,-
O=S(=O)(Nc1cccc2cccnc12)c1ccc(Br)s1,1.1µM,0.56µM,.
CC(C)c1ccc(NC(=O)NC2CC3CCC(C2)N3Cc2cccs2)cc1 (stereo unspecified),-,-,-
O=C(NNC(=S)Nc1ccc(Br)cc1)c1ccc(N2CCOCC2)c([N+](=O)[O-])c1,13µM,13µM,-
O=C1NC(=Nc2ccccc2Cl)S/C1=C\c1ccc(C(=O)O)cc1,-,-,.
CCC(C(=O)Nc1nccs1)c1ccccc1 (stereo unspecified),-,-[10 µM],-
COc1cc(OC)cc(C(=O)NNC(=S)NC(=O)c2cccnc2)c1,-,11µM,.
OC[C@H]1OC(O)[C@@H](O)[C@@H](O)[C@@H]1O (stereo partly specified),-,-,.
O=C(/C=C/c1cccs1)Nc1nncs1,-,-,.
Cc1ccc(NC(=O)c2nc(S(=O)(=O)Cc3ccccc3C)ncc2Cl)cc1C,5µM,?,.
CC1=C(C(=O)OC(C)C)C(c2ccccn2)n2ncnc2N1 (stereo unspecified),-,-,-
Nc1c(C(=O)Nc2ccccc2)c2nc3ccccc3nc2n1CCCN1CCOCC1,?,11µM,.
SMILES,VP16 counter,RORg inh,Luc counter
O=C(O)c1ccc(COCC(F)(F)C(F)F)o1,-,-,-
S=C(NCc1cccs1)Nc1cccc(Cl)c1,?,20µM,-
NC(=O)c1c(-c2ccc(Cl)cc2Cl)csc1NC(=O)Cc1ccccc1,7.1µM,?,-
CCOC(=O)N1CCN(Cc2nc3cc([N+](=O)[O-])ccc3n2C)CC1,-,-,.
CC/C(C)=N\NC(=O)CNC(=O)c1ccc(Cl)cc1Cl,?,?,-
Cc1ccc2sc(NNC(=O)c3cc(-c4cccs4)nc4ccccc34)nc2c1C,18µM,4.5µM,-
CC(C)Cc1ccc(C(C)C(=O)Nc2cccnc2)cc1 (stereo unspecified),?,-[1.91 µM],.
Cc1ccn2cc(C(=O)Nc3ccccc3N3CCOCC3)nc2c1,-,-,-
Cc1cccc(NC(=O)c2onc3c2CCCC3)n1,5.6µM,2µM,4.5µM
O=C1C(=O)c2ccc(-c3ccccc3)cc2-c2ccccc21,3.5µM,3.2µM,-
COc1ccc(CCN2C(=O)CSC2c2ccc(OC)c(OC)c2)cc1OC (stereo unspecified),-,-,-
CN(C)CCNC(=S)Nc1ccccc1Cl,-,-,-
O=C(COc1ccc2c(C(F)(F)F)cc(=O)oc2c1)Nc1ccc(N2CCOCC2)cc1,-,-,-
O=C(Nc1ccc(S(=O)(=O)N2CCCC2)cc1)c1cc(F)c(F)cc1Cl,-,-,.
Cc1nc2nc(C)c(NS(=O)(=O)c3ccc(C4CCCCC4)cc3)c(=O)n2[nH]1,-,-,.
CC(/C=N/NC(=O)c1c(Br)cnn1C)=C\c1ccccc1,-,-,-
O=[N+]([O-])c1ccc(-c2cn(-c3ccc(Cl)cc3)c(=S)[nH]2)cc1,-,-,-
COc1cc(OC)c(OC)cc1/C=N/NC(=O)c1cc(-c2cccn2C)n[nH]1,-,-,-
C=CCN=c1scc(-c2ccco2)n1/N=C/c1ccc(O)c(O)c1O,10µM,3.2µM,.
Cc1sc(N/N=C/C=C/c2ccccc2)nc1-c1ccccc1,?,3.5µM,-
O=C(Nc1c(-c2ccccc2)nc2sccn12)c1ccccc1,-,-,-
Cc1cccc(/C(N)=N/OC(=O)Cc2cccc3ccccc23)c1,-,-,-
COc1ccc(/C=C(/NC(=O)c2ccccc2)C(=O)N/N=C/c2sccc2C)cc1,?,12.6µM,-
CCOc1ccc(NC(=O)c2sc3nc4n(c(=O)c3c2C)CCC4)cc1,-,-,.
COc1cc2c(cc1OC)[C@@H]1O[C@](CCCCN3C(=O)c4ccccc4C3=O)(C2)Oc2cc(C)n(-c3ccccc3)c(=O)c21,-[10 µM],-[10 µM],.
SMILES,VP16 counter,RORg inh,Luc counter
N[C@@H](CCCCNC(=O)CCCC[C@@H]1SC[C@H]2NC(=O)N[C@H]12)C(=O)O,-,-,.
Cc1nnc(C)n1/N=C/c1c(O)ccc2ccccc12,-,-,.
Cc1ccc(S(=O)(=O)Nc2ccccc2CNc2cccc(C)n2)cc1,-,-,-
COc1ccc(OC)c(C(=O)NC(CC(N)=O)c2ccc(NC(C)C)c([N+](=O)[O-])c2)c1 (stereo unspecified),-,-,.
COc1ccc(Br)cc1/C(C)=N/NC1=NCCN1,13µM,?,-
CC(=O)[C@]1(O)CC[C@@H]2[C@H]3C[C@@H](C)C4=CC(=O)CC[C@@]4(C)C3[C@@H](O)C[C@]21C (stereo partly specified),.,.,-[7.66 µM]
Cc1cccc(NC(=O)c2onc3c2CCCC3)c1C,-,?,-
O=c1[nH]c(Cc2ccccn2)nc2scc(-c3ccc(Cl)cc3)c12,?,5.6µM,-
O=C(O)c1ccc(N/N=C/c2ccc3nccnc3c2)cc1,0.32µM,0.1µM,.
c1ccc(NC(c2ccccc2)c2ccncc2)cc1 (stereo unspecified),-,-,.
Cc1ccc(OCC(=O)NNC(=O)CSc2ncc(C#N)c(N)n2)cc1,?,0.708µM,-
Cc1oc(-c2ccc(-c3ccccc3)cc2)nc1CN(CCO)C(C)C,?,7.9µM,.
COc1ccc(/C=N/NC(=O)c2cccnc2)cc1O,-,-,.
CN(C)c1ccc(/C=C/c2nc3ccccc3s2)cc1,3.98µM,0.316µM,11.2µM
O=C1NCCCC1C(=O)N/N=C/c1cc([N+](=O)[O-])ccc1O (stereo unspecified),-,-,.
O=C(CSc1nnc(NC(=O)c2ccc(F)cc2F)s1)NC1CCCC1,-,-,.
CC(C)C[C@H](NC(=O)[C@H](CC(C)C)NC(=O)[C@@H](Cc1c[nH]c2ccccc12)NC(=O)[C@H](Cc1ccccc1)NC(=O)[C@@H](Cc1c[nH]c2ccccc12)NC(=O)[C@H](CCC(N)=O)NC(=O)[C@H](CCC(N)=O)NC(=O)[C@@H]1CCCN1C(=O)[C@H](CCCCN)NC(=O)[C@@H]1CCCN1C(=O)[C@H](N)CCCN=C(N)N)C(N)=O,-,-,.

# Bioassay records (PubChem BioAssay)
